This is an account of results in PubChem BioAssay (NCI).

Some test systems named below: HCT-15 colon; HT29 colon; SNB-75 CNS; SNB-19 CNS; U251 CNS; PC-3 prostate; SK-MEL-5 melanoma; UACC-62 melanoma; LOX IMVI melanoma; SK-MEL-28 melanoma; SK-MEL-2 melanoma; EKVX NSCLC; SN12C renal; UO-31 renal; TK-10 renal; ACHN renal; CAKI-1 renal; A498 renal; CCRF-CEM leukemia; MOLT-4 leukemia.
Holding throughout (experiment): NCI-60 one-dose screen, 48 h (100 = growth as untreated, 0 = no growth, -100 = all killed)
Conditions in all cases: 10 µM unless noted

This is part of a sample that, as a whole, favours compounds with a hit. Of some 83,000 tested, about 20% had one in any assay.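 Activity criterion: percent growth below 10, measured after cells in 96-well plates were exposed to a single compound concentration for 48 hours.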 Values without a mark were called inactive. The source made the active and inactive calls.

In the case of `COc1ccc(/C=C(\C#N)n2nnc3cc(Cl)ccc32)cc1`, the growth in the test on HCT-15 colon is 0.0447% (active); in the test with HT29 colon, 2.07% (active); in the test on SNB-75 CNS it was -47.6% (active); with SNB-19 CNS, 9.63% (active); in the test with U251 CNS it was 5.37% (active); in the test on PC-3 prostate it was 18.8%. The growth in the test on SK-MEL-5 melanoma is -17.5% (active); with UACC-62 melanoma, 9.49% (active); in the test on LOX IMVI melanoma, -45.7% (active); in the test with SK-MEL-28 melanoma, 31.3%; in the test with SK-MEL-2 melanoma, 26.1%; in the test on EKVX NSCLC it was 11.4%. For the same compound, the growth with SN12C renal is 11.7%; in the test with UO-31 renal, 25.9%; in the test on TK-10 renal, 25.6%; in the test on ACHN renal, 14.6%; in the test on CAKI-1 renal, 32.7%; in the test on A498 renal, -23.5% (active). The growth is 12.4% with CCRF-CEM leukemia and 14.2% in the test with MOLT-4 leukemia.

Consider `COc1ccc(-c2cc(-c3cccnc3)nc3sc4c(=O)[nH]c(-c5ccc(Cl)cc5)nc4c23)cc1OC`, for which the growth is 97% with HCT-15 colon; 96.3% in the test with HT29 colon; 87.4% in the test with SNB-75 CNS; 95.9% in the test on SNB-19 CNS; 82.7% with U251 CNS; 90.4% in the test with PC-3 prostate. Further, the growth in the test with SK-MEL-5 melanoma was 89.9%; in the test with UACC-62 melanoma it was 90.5%; with LOX IMVI melanoma, 86%; with SK-MEL-28 melanoma, 102%; with SK-MEL-2 melanoma, 95.7%; in the test on EKVX NSCLC it was 90%. Moreover, the growth in the test with SN12C renal is 89.5%; in the test on UO-31 renal, 78.1%; in the test with TK-10 renal it was 104%; in the test with ACHN renal it was 93.4%; in the test on CAKI-1 renal, 86.4%; in the test on A498 renal it was 91.2%. The growth in the test with CCRF-CEM leukemia is 80.3%; with MOLT-4 leukemia, 37.6%.

Regarding `CC(C)COc1nc2c(c(=O)n(C)c(=O)n2C)n1C`, the growth in the test with HCT-15 colon was 97%; in the test on HT29 colon, 99.8%; in the test with SNB-75 CNS it was 82.4%; in the test on SNB-19 CNS, 99.9%; in the test with U251 CNS it was 101%; with PC-3 prostate, 102%. For the same compound, the growth is 86.7% in the test on SK-MEL-5 melanoma; 93.8% in the test on UACC-62 melanoma; 105% in the test with LOX IMVI melanoma; 106% in the test on SK-MEL-28 melanoma; 36.1% in the test on SK-MEL-2 melanoma; 95.1% with EKVX NSCLC. The growth in the test with SN12C renal was 99.8%; in the test with UO-31 renal, 94.7%; with TK-10 renal, 105%; with ACHN renal it was 102%; with CAKI-1 renal it was 107%; with A498 renal, 84.7%. Also, the growth is 97.5% in the test with CCRF-CEM leukemia and 93.3% in the test on MOLT-4 leukemia.

Regarding `CC(=O)N1N=C(c2ccc(Nc3nc(Nc4ccccc4)nc(Nc4ccccc4)n3)cc2)CC1c1ccccc1` (stereo not given), the growth in the test on HCT-15 colon is 87%; in the test with HT29 colon it was 103%; with SNB-75 CNS, 90.8%; in the test with SNB-19 CNS, 84.3%; in the test with U251 CNS, 92.6%; in the test with PC-3 prostate, 80.5%. For the same compound, the growth is 78.4% in the test with SK-MEL-5 melanoma; 91% with UACC-62 melanoma; 89.4% in the test on LOX IMVI melanoma; 111% in the test with SK-MEL-28 melanoma; 58.6% in the test on SK-MEL-2 melanoma; 79.7% in the test on EKVX NSCLC. Further, the growth is 99.6% with SN12C renal; 73.5% with UO-31 renal; 87.7% with TK-10 renal; 93.5% in the test with ACHN renal; 90.2% in the test with CAKI-1 renal; 82.4% in the test with A498 renal. The growth with CCRF-CEM leukemia was 68.2%; in the test with MOLT-4 leukemia, 75.1%.

Consider `CCC(=C(c1ccc(OCCN2CCCCC2)cc1)c1ccc(OCCN2CCCCC2)cc1)c1ccc(Cl)cc1`, for which the growth was -84.9% (active) in the test on HCT-15 colon; -74.6% (active) in the test on HT29 colon; -96.4% (active) with SNB-75 CNS; -94.5% (active) with SNB-19 CNS; -82.2% (active) with U251 CNS; -81.2% (active) with PC-3 prostate. Further, the growth was -96.8% (active) in the test on SK-MEL-5 melanoma; -89.7% (active) in the test with UACC-62 melanoma; -84.8% (active) with LOX IMVI melanoma; -97% (active) in the test with SK-MEL-28 melanoma; -76.1% (active) in the test on SK-MEL-2 melanoma; -82.1% (active) in the test with EKVX NSCLC. Further, the growth in the test on SN12C renal was -94.9% (active); in the test on UO-31 renal, -94.5% (active); in the test with TK-10 renal it was -84.7% (active); in the test on ACHN renal, -99.7% (active); in the test with CAKI-1 renal it was -95.6% (active); in the test on A498 renal, -81.4% (active). In addition, the growth is -74.4% (active) with CCRF-CEM leukemia and -68.2% (active) with MOLT-4 leukemia.

As for `COCCOc1cc2ncnc(N3CCN(c4cc(S(C)(=O)=O)c(C)cc4Cl)CC3)c2cc1OCCOC`, the growth with HCT-15 colon is 95.7%; with HT29 colon, 94.4%; in the test on SNB-75 CNS it was 98.8%; in the test with SNB-19 CNS it was 96.8%; in the test with U251 CNS, 85.3%; with PC-3 prostate, 81.5%. In addition, the growth in the test with SK-MEL-5 melanoma was 77%; in the test with UACC-62 melanoma, 94.2%; in the test on LOX IMVI melanoma it was 93.5%; in the test with SK-MEL-28 melanoma, 107%; in the test on SK-MEL-2 melanoma, 95.3%; in the test with EKVX NSCLC, 90.4%. The growth in the test on SN12C renal was 87.2%; in the test with UO-31 renal it was 61.8%; in the test on TK-10 renal it was 104%; with ACHN renal, 100%; in the test on CAKI-1 renal, 101%; in the test with A498 renal it was 88.2%. Further, the results for the growth with CCRF-CEM leukemia and with MOLT-4 leukemia were 89.5% and 79.4%, respectively.

Turning to `CCC1=C[C@@H]2C[C@]3(C(=O)OC)c4[nH]c5ccccc5c4CC[N@+](CC(=O)Nc4cc5c(cc4OC)N(C)[C@H]4[C@@](O)(C(=O)OC)[C@H](OC(C)=O)[C@]6(CC)C=CCN7CC[C@]54[C@@H]76)(C2)[C@H]13`, the growth with HCT-15 colon was 108%; in the test on HT29 colon it was 109%; in the test on SNB-75 CNS, 98.8%; in the test on SNB-19 CNS, 110%; in the test on U251 CNS it was 97.3%; in the test on PC-3 prostate, 93.2%. The growth was 101% with SK-MEL-5 melanoma; 97.7% with UACC-62 melanoma; 99.1% in the test on LOX IMVI melanoma; 109% with SK-MEL-28 melanoma; 105% in the test on SK-MEL-2 melanoma; 105% in the test with EKVX NSCLC. Besides, the growth in the test on SN12C renal was 105%; in the test with UO-31 renal, 84.4%; in the test with TK-10 renal, 98.6%; in the test with ACHN renal, 106%; in the test with CAKI-1 renal, 93.2%; in the test on A498 renal, 121%. The growth in the test on CCRF-CEM leukemia was 80.6%; in the test on MOLT-4 leukemia it was 108%.

In the case of `C=C1C(=O)O[C@H]2[C@H]1CC/C(Cn1cc(-c3ccccc3)nn1)=C\CC[C@@]1(C)O[C@@H]21`, the growth in the test on HCT-15 colon was -70.4% (active); in the test on HT29 colon, -58.3% (active); in the test on SNB-75 CNS, 64.2%; in the test with SNB-19 CNS it was 68.1%; in the test with U251 CNS it was 50.2%; with PC-3 prostate, 37.3%. The growth in the test with SK-MEL-5 melanoma was 21%; in the test with UACC-62 melanoma, -45.2% (active); in the test on LOX IMVI melanoma it was -84.7% (active); in the test with SK-MEL-28 melanoma it was -26.9% (active); with SK-MEL-2 melanoma, 6.62% (active); with EKVX NSCLC, 72.1%. Also, the growth was 6.55% (active) with SN12C renal; -75.1% (active) with UO-31 renal; -72.1% (active) in the test with TK-10 renal; -40.7% (active) in the test on ACHN renal; -62.8% (active) with CAKI-1 renal; 46.6% in the test on A498 renal. Besides, the figures for the growth with CCRF-CEM leukemia and with MOLT-4 leukemia were -20.7% (active) and -13.8% (active), respectively.
